# Compound activity from PubChem.
# The list is not random: actives were taken first. Their share in the collection is about 6.2%.
# Marburg entry inh – inhibitors of Marburg virus binding or cell entry; Potency, µM (top dose mostly 37.8 µM), inactives show at the highest dose activity change, negative = inhibition, actives largely listed as inhibitors; hit rate 1.8% among 300,000; Marburg virus pseudotyped entry inhibition, cell reporter; calls by dose curve; tested in HEK293 cells; also: potency is read from the fitted curve at half-maximal effect
# HCMV antiviral – inhibitors of human cytomegalovirus | HFF cells, HCMV-luciferase reporter, 72 h; stronger effect = lower value | activity change, negative = inhibition, % at 57.5 µM | hit rate 4.5% among 410,000 | AID 1259415; in the data active = activity change below about -60%; inconclusive = no clear call, values can overlap the other calls; inactive = above about -39%
#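 Inhibition of viral replication was scored as loss of reporter luminescence in HFFs infected with HCMV-luciferase (MOI 1 PFU/cell) for 72 h; compounds tested at 2 doses, normalized to buffer and Salinomycin controls.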
# FMDV antiviral – blocks foot and mouth disease virus. FMDV antiviral cell-based qHTS. Potency, µM (highest dose often 57.9 µM), for the others: top-dose activity change, negative = inhibition, actives largely listed as inhibitors. hit rate 1.2% among 410,000. AID 1159524; calls by dose curve; tested in HEK293T cells; also: read-out not given here; potency is read from the fitted curve at half-maximal effect; nearly all actives have a fitted effect of over 45% in size
# Lassa entry inh – inhibitors of Lassa virus binding or cell entry; Potency, µM (series often up to 37.9 µM), for inactives: at the top dose activity change, negative = inhibition, hits mostly inhibitors; AID 540256; Lassa virus pseudotype entry inhibition, cell reporter; hit rate 1.2% among 300,000; calls by dose curve; tested in HEK293 cells; also: potency is read from the fitted curve at half-maximal effect; nearly all actives have a fitted effect of over 50% in size
# An asterisk follows results filed as active; ? = inconclusive; / = no result shown; ! = a repeat was not active; [ ] = another dose, or the depositor's remark. % is scaled to controls: 0 for no effect and ±100 for the full control effect.
SMILES,Marburg entry inh,HCMV antiviral,FMDV antiviral,Lassa entry inh
Cc1cccc(-n2c(Cc3ccccc3)nnc2SCc2nc(-c3cccs3)no2)c1,-11%[46.1 µM],-11,-21%,-27%[46.1 µM]
CCn1ncc(C2=NOC(C(=O)Nc3c(C)nn(Cc4ccc(F)cc4)c3C)C2)c1C (stereo unspecified),/,-61*,-2%,/
O=C(Nc1ccc2c(c1)C(=O)OC2)c1ccccc1Cl,?,-91*,24%,0%[46.1 µM]
CCOC(=O)C1CCN(c2nc(C)nc3c2oc2ccccc23)CC1,7%,-15,?,14%
Cc1sc2ncnc(N3CCC(C(=O)Nc4ccccc4C(C)(C)C)CC3)c2c1C,?,-36,25µM*,-3%[46.1 µM]
O=S(=O)(NCCC1=CCCCC1)c1ccc(Br)cc1,9%,-73*,37%,?
COc1cccc(C2C(C#N)=C(N)OC3=C2C(=O)CC(c2ccco2)C3)c1OCc1ccc(F)cc1 (stereo unspecified),16µM*!,-5,-4%,?
OC(CN1C2=NCCCN2c2ccccc21)c1ccc(Cl)cc1 (stereo unspecified),/,-69*,-22%,/
O=C(NNc1ncccc1Cl)c1c(Cl)cccc1Cl,0%,-67*,-4%,7%
O=C1[C@H]2[C@H]3[C@H](O)[C@H](O)C/C(=N\OCc4ccccc4)[C@@H]3CC[C@H]2C(=O)N1Cc1ccc2c(c1)OCO2,-17%[14.2 µM],/,/,/
CCCNC(=O)NC(=O)COC(=O)c1ccc(S(=O)(=O)N(C)c2ccccc2OC)cc1,?,22,17%,-5%
Oc1ccccc1Oc1ncc(Br)c(N2CCOCC2)n1,-16%,39,-29%,18%
Cc1cc(C)c(NC(=O)CN2C(=O)C3(SCC(=O)N3c3ccc(F)cc3)c3ccccc32)c(C)c1 (stereo unspecified),/,-18,-23%,-16%[46.1 µM]
COC(=O)c1ccccc1NC(=O)[C@H]1O[C@@H]2OC(C)(C)O[C@@H]2[C@H]2OC(C)(C)O[C@H]21,22%[46.1 µM],35,7%,?
Cc1c(C)n(C)c2ccc(C(=O)NCCCN(C)C3CCCCC3)cc12,/,30,?,/
CCOc1ccccc1C1C(C(=O)Nc2ccccc2)=C(C)Nc2nc(SCC(=O)c3ccc(C)cc3)nn21 (stereo unspecified),/,-72*,-5%,9%[46.1 µM]
COc1ccc(-n2c(SCC(=O)NCc3cccs3)nc3[nH]ncc3c2=O)cc1,/,38,13%,/
COC(=O)[C@@H]1CC23C(=NC(c4ccc([N+](=O)[O-])cc4)=C(C(F)(F)F)[C@@H]2N(C)c2ccccc23)N1C(C)=O (stereo partly specified),8%[14.2 µM],/,/,/
O=C(Cc1ccc(F)cc1)NCCc1csc(-c2ccc(C(F)(F)F)cc2)n1,/,-28,-13%,2%[46.1 µM]
CCN(CC)S(=O)(=O)c1cc(OC)ccc1N=Nc1ccc(O)c2ncccc12,/,-97*,-20%,/
C[C@H]1COc2cc(NCCCN3CCOCC3)ccc2S(=O)(=O)N1,/,-16,/,6%[46.1 µM]
CC1(C)CC(=O)c2cc(-c3nc(-c4ccc(Cl)cc4)cs3)c(=O)[nH]c2C1,-10%[46.1 µM],-4,-5%,15%[46.1 µM]
O=C(NCC1CC1)Nc1ccc(Cl)cc1,/,-95*,64%,/
O=C(/C=C/c1ccccc1Cl)NCc1cccs1,14%,37,29%,18µM*
CSc1ccccc1NC(=O)COC(=O)CCc1ccccc1,6%[46.1 µM],-62*,5%,5%
SMILES,Marburg entry inh,HCMV antiviral,FMDV antiviral,Lassa entry inh
COC(=O)c1ccc(NC(=O)CC2C(=O)N(c3ccccc3)C(=O)N2C2CCCC2)cc1 (stereo unspecified),/,-1,-3%,-2%[46.1 µM]
COC(=O)c1cc(Sc2c(Cl)cccc2Cl)ccn1,11µM*,-39,-14%,-24%
CC1=C(C(=O)NC2CCCc3c2cnn3-c2cccc(C)c2C)OCCO1 (stereo unspecified),?,-79*,?,?
CCC1CN(S(=O)(=O)c2cc(-c3onc(C)c3C)ccc2C)c2cc(Cl)ccc2O1 (stereo unspecified),/,-67*,-16%,-25%[46.1 µM]
COc1ccc(OC)c2sc(N3CCc4ccccc4C3)nc12,-30%[46.1 µM],-76*,27%,-2%
CCOC(=O)N(O)c1ccc(C=Cc2ccccc2)cc1,1.3µM*,-62*,15%,0.63µM*
N#CC(C#N)=NNc1ccc(S(=O)(=O)N2CCCC2)cc1,?,-11,32µM*,28%
CC(=O)Nc1ccc(CN2CCn3c(nnc3C(=O)NCC3CC3)C2)cc1,/,3,/,/
O=c1oc2ccc(Cl)cc2cc1-c1nnc(Nc2cccc(C(F)(F)F)c2)s1,-1%,-64*,-17%,11%
CCN1CCN(C(=O)c2ccc3c(c2)c(C)c(C)n3Cc2ccccc2)CC1,1%,-17,1%,-11%
Cc1ccc(CN2[C@@H](CC3CCCCC3)COCCS2(=O)=O)cc1,/,-70*,-23%,/
C[C@@H]1Cn2cnc(C(=O)N3CCN(C(=O)OC(C)(C)C)CC3)c2C(=O)N1,/,-9,/,/
OC1CCC(Nc2nccc3[nH]c(-c4ccccc4Cl)nc23)CC1 (stereo unspecified),/,-11,/,/
Cc1cccc(N2CCN(c3c4c(nc5nncn35)CCC4)CC2)c1C,-6%[46.1 µM],?,-13%,17%[46.1 µM]
Cc1csc2c(N3CCN(C(=O)NC(C)(C)C)CC3)ncnc12,7%[46.1 µM],-37,-28%,-15%
CC(C)CC(=O)/C=C/n1c(=S)oc2ccccc21,-16%,57,?,13%
CN1CCN(c2ccc(S(=O)(=O)N3CCOCC3)cc2NC(=O)C2CCCCC2)CC1,/,0,-6%,/
CCc1ccc(NC(=O)c2sc3nc4n(c(=O)c3c2C)CCC4)cc1,/,-29,-3%,/
Cc1ccc(C[C@H]2CC(=O)N(c3ccc4c(c3)OCCO4)C2=O)cc1,11%[46.1 µM],/,/,/
O=C(NCC(c1cccnc1)N1CCN(c2ccccc2F)CC1)Oc1ccccc1 (stereo unspecified),-16%,-28,?,-9%
O=S(=O)(c1ccc(Cl)cc1)c1nnn2c1nc(NCc1ccccc1)c1sccc12,/,6,-21%,1%[46.1 µM]
Cc1cc(C)c2nc(C)cc(Nc3ccc(C(=O)N(C)C)cc3)c2c1,/,/,1%,/
CN(C)c1ccc(CNCCC(Cc2ccccc2)c2ccco2)cc1 (stereo unspecified),15µM*,?,-27%,?
Cc1cc(-c2csc(NC(=O)c3ccc(S(=O)(=O)N(C)C)cc3)n2)c(C)n1-c1ccccc1,1.3µM*,-25,32µM*,?
CC(=NNC(=S)Nc1ccccc1Cl)c1ccccn1,?,-99*,7%,0.25µM*
CCCSc1ccc2nc(-c3ccccc3)cn2c1,?,-64*,2.2µM*,2.2µM*
Cc1cc(C)n(CCC(=O)N/N=C/c2c(O)ccc3ccccc23)n1,/,-83*,-26%,/
CCOC(=O)N[C@](Nc1sc2c(c1C(N)=O)CCCC2)(C(=O)OCC)C(F)(F)F,-5%,/,/,/
Cc1ccc2c(c1)S/C(=C\c1cccc[n+]1C)N2CCO,/,-97*,?,/
Cc1cc(-n2c(SCC(=O)NCCC3=CCCCC3)nc3n[nH]c(C)c3c2=N)ccc1Cl,/,-21,2%,/
